Reference: PubChem BioAssay (NCATS)
Unmarked numbers belong to inactive results. For part of these data: Measured potencies and affinities stand elsewhere. Active and inactive are the calls of the source. No rule for the calls is given here.

Legend:
[1] = Ebola virus entry assay, green fluorescence channel
[2] = Ebola virus entry assay, blue channel fluorescence
[3] = Ebola virus entry assay, ratio channel
[4] = Ebola virus entry assay, green channel fluorescence
[5] = Ebola virus entry assay, reporter ratio channel; Channel type: primary
For efficacy in this document: 0% is about no effect.

| SMILES | efficacy [1] [%] | AC50 [2] | AC50 [3] | outcome [4] | AC50 [5] | outcome [2] | outcome [3] | outcome [5] |
| --- | --- | --- | --- | --- | --- | --- | --- | --- |
| CC[C@H](c1ccc(O)cc1)[C@@H](CC)c1ccc(O)cc1 | -12.4 | 20 µM (active) | 25.1 µM (active) | inactive | 25.1 µM (active) |  |  |  |
| CC(CNC1CCCCC1)OC(=O)c1ccccc1 (stereo not given) | 19.5 | 8.91 µM (active) | 8.91 µM (active) | inactive | 8.91 µM (active) |  |  |  |
| C[N+]1(CC2COC(c3ccccc3)(c3ccccc3)O2)CCCCC1 (stereo not given) | 25 |  |  | inactive |  | inactive | inactive | inactive |
| Oc1c(Cl)cc(Cl)cc1Sc1cc(Cl)cc(Cl)c1O | -26.7 | 11.2 µM (active) | 22.4 µM (active) | inactive | 22.4 µM (active) |  |  |  |
| COc1ccc2nc(NC(=O)Nc3ccccc3)sc2c1 | -33.8 | 22.4 µM (active) | 15.8 µM (active) | inactive | 15.8 µM (active) |  |  |  |
| COC(=O)[C@H]1[C@H]2C[C@@H]3c4[nH]c5cc(OC)ccc5c4CCN3C[C@H]2C[C@@H](OC(=O)/C=C/c2ccc(O)c(OC)c2)[C@@H]1OC | -80.1 | 3.55 µM (active) | 3.16 µM (active) | inactive | 3.16 µM (active) |  |  |  |
| Cc1c(N)cccc1C(F)(F)F | 32.5 |  |  | inactive |  | inactive | inactive | inactive |
| Cc1cc(=O)oc2cc(O)ccc12 | -26.6 |  |  | inactive |  | inactive | inactive | inactive |
| O=C(Nc1ncc([N+](=O)[O-])s1)c1cccs1 | -37.9 |  |  | inactive |  | inactive | inactive | inactive |
| O=S1(=O)c2cccc3cccc(c23)N1CCCN1CCN(c2ccc(F)cc2)CC1 | -13.1 | 25.1 µM (active) | 25.1 µM (active) | inactive | 25.1 µM (active) |  |  |  |
| C[C@H](N)C(=O)N[C@@H](C)C(=O)NC1[C@H]2CN(c3nc4c(cc3F)c(=O)c(C(=O)O)cn4-c3ccc(F)cc3F)C[C@@H]12 (stereo not given in full) | 11 |  |  | inactive |  | inactive | inactive | inactive |
| N=C(N)c1ccc2cc(OC(=O)c3ccc(N=C(N)N)cc3)ccc2c1 | 15 |  |  | inactive |  | inactive | inactive | inactive |
| CCCCC1C(=O)N(c2ccccc2)N(c2ccccc2)C1=O | -25 |  |  | inactive |  | inactive | inactive | inactive |
| Cc1cc(CC(=O)O)n(C)c1C(=O)c1ccc(Cl)cc1 | 24 |  |  | inactive |  | inactive | inactive | inactive |
| CC(C)OC(=O)c1cc2c(OCC(O)CNC(C)(C)C)cccc2[nH]1 (stereo not given) | -19.4 | 28.2 µM (active) | 31.6 µM (active) | inactive | 31.6 µM (active) |  |  |  |
| C=CC[N+]1([C@H]2C[C@H]3[C@@H]4CC[C@H]5C[C@H](OC(C)=O)[C@@H](N6CCCCC6)C[C@]5(C)[C@H]4CC[C@]3(C)[C@H]2OC(=O)CC)CCCCC1 | 47.7 | 14.1 µM (active) |  | inactive | 28.2 µM (active) |  | inactive |  |
| Oc1ccc(Cl)cc1Sc1cc(Cl)ccc1O | -28.7 | 10 µM (active) | 15.8 µM (active) | inactive | 15.8 µM (active) |  |  |  |
| C=CCOc1cc(Cl)ccc1C(=O)NCCN(CC)CC | -28.4 | 14.1 µM (active) | 15.8 µM (active) | inactive | 15.8 µM (active) |  |  |  |
| CCC(C)(C)c1ccc(CC(C)CN2C[C@@H](C)O[C@@H](C)C2)cc1 (stereo not given in full) | -29.5 | 39.8 µM (active) |  | inactive | 39.8 µM (active) |  | inactive |  |
| CCC1(c2cnc[nH]2)Cc2ccccc2C1 | -11.3 | 25.1 µM (active) |  | inactive | 31.6 µM (active) |  | inactive |  |
| CC(C)(Cc1c[nH]c2ccccc12)NCC(O)COc1ccccc1C#N (stereo not given) | 48.7 | 35.5 µM (active) | 25.1 µM (active) | inactive | 25.1 µM (active) |  |  |  |
| CCOc1ccc2nc(S(N)(=O)=O)sc2c1 | 31.6 |  |  | inactive |  | inactive | inactive | inactive |
| CO[C@]1(NC(=O)CSC(F)F)C(=O)N2C(C(=O)O)=C(CSc3nnnn3CCO)CO[C@H]21 | -28.6 |  |  | inactive |  | inactive | inactive | inactive |
| NC(=O)C(=O)N/N=C/c1ccc([N+](=O)[O-])o1 | 21.5 |  |  | inactive |  | inactive | inactive | inactive |
| COC(=O)C1=C(C)NC(C)=C(C(=O)O[C@@H]2CCCN(Cc3ccccc3)C2)[C@@H]1c1cccc([N+](=O)[O-])c1 | 39.4 | 39.8 µM (active) |  | inactive | 35.5 µM (active) |  | inactive |  |
| NC(N)=NN=C(/C=C/c1ccc([N+](=O)[O-])o1)/C=C/c1ccc([N+](=O)[O-])o1 | -41.4 | 3.16 µM (active) | 3.16 µM (active) | inactive | 3.16 µM (active) |  |  |  |

| SMILES | efficacy [1] [%] | AC50 [2] | AC50 [3] | outcome [4] | AC50 [5] | outcome [2] | outcome [3] | outcome [5] |
| --- | --- | --- | --- | --- | --- | --- | --- | --- |
| O=C(Nc1ccc(Cl)cc1)Nc1ccc(Cl)c(Cl)c1 | -28.2 | 15.8 µM (active) | 12.6 µM (active) | inactive | 12.6 µM (active) |  |  |  |
| CCOC(=O)c1c(N)sc2c1CCN(Cc1ccccc1)C2 | 21.5 |  |  | inactive |  | inactive | inactive | inactive |
| CC(C)n1nc(-c2cc3cc(O)ccc3[nH]2)c2c(N)ncnc21 | 37.9 | 2.82 µM (active) | 2.24 µM (active) | inactive | 2.24 µM (active) |  |  |  |
| C=C[C@@]1(C)CC(=O)[C@]2(O)[C@@]3(C)[C@@H](O)CCC(C)(C)[C@@H]3[C@H](O)[C@H](OC(C)=O)[C@@]2(C)O1 | 10.9 | 10 µM (active) |  | inactive |  |  | inactive | inactive |
| CCCOc1ccc2nc(NC(=O)OC)[nH]c2c1 | -28.5 | 0.501 µM (active) | 0.562 µM (active) | inactive | 0.562 µM (active) |  |  |  |
| CN(Cc1ccc(C(C)(C)C)cc1)Cc1cccc2ccccc12 | -29.5 | 35.5 µM (active) |  | inactive | 39.8 µM (active) |  | inactive |  |
| Clc1ccc(Nc2nnc(Cc3ccncc3)c3ccccc23)cc1 | -25.3 | 15.8 µM (active) |  | inactive | 31.6 µM (active) |  | inactive |  |
| NC(N)=N/N=C/c1c(Cl)cccc1Cl | -12.6 | 28.2 µM (active) | 28.2 µM (active) | inactive | 28.2 µM (active) |  |  |  |
| CC(C)(C)CC(C)(C)c1ccc(O)c(Cc2ccc(Cl)cc2Cl)c1 | 12.2 | 22.4 µM (active) | 14.1 µM (active) | inactive | 14.1 µM (active) |  |  |  |
| CC1(C)O[C@@H]2C[C@H]3[C@@H]4CCC5=CC(=O)CC[C@]5(C)[C@@]4(F)[C@@H](O)C[C@]3(C)[C@]2(C(=O)CCl)O1 | 53.9 | 12.6 µM (active) | 10 µM (active) | inactive | 10 µM (active) |  |  |  |
| CCN1CCN(c2cc(-c3ccc(F)cc3)c3c(n2)CCCCCC3)CC1 | 32.1 | 1.41 µM (active) | 1.78 µM (active) | inactive | 1.78 µM (active) |  |  |  |
| CC(C)C[C@@H](N)C(=O)O | 14.3 |  |  | inactive |  | inactive | inactive | inactive |
| COc1ccc(CN2CCN(C(c3ccc(F)cc3)c3ccc(F)cc3)CC2)c(OC)c1OC | 25.5 | 7.08 µM (active) | 10 µM (active) | inactive | 10 µM (active) |  |  |  |
| CCOC(=O)[C@H](CCc1ccccc1)N[C@H]1CS[C@H](c2cccs2)CN(CC(=O)O)C1=O | 24 |  |  | inactive |  | inactive | inactive | inactive |
| C=CCOc1ccccc1OCC(O)CNC(C)C (stereo not given) | -13.2 | 14.1 µM (active) | 14.1 µM (active) | inactive | 14.1 µM (active) |  |  |  |
| CC1(c2ccccc2)OC(C(=O)O)=CC1=O (stereo not given) | -18.5 |  |  | inactive |  | inactive | inactive | inactive |
| Cc1c(C)n(CCN(C)C)c2ccc(C(=O)OCCN(C)C)cc12 | -26.4 | 2.24 µM (active) | 2.51 µM (active) | inactive | 2.51 µM (active) |  |  |  |
| CN1CCN(c2cc3c(cc2F)c(=O)c(C(=O)O)cn3-c2ccc(F)cc2)CC1 | 8.5 |  |  | inactive |  | inactive | inactive | inactive |
| CN(C)CCN(Cc1cccs1)c1ccccn1 | 21.2 | 31.6 µM (active) | 17.8 µM (active) | inactive | 17.8 µM (active) |  |  |  |
| CCCOc1ccc(C(=O)OCCN(CC)CC)cc1N | 35 | 39.8 µM (active) | 22.4 µM (active) | inactive | 22.4 µM (active) |  |  |  |
| CC(C)(C)C(=O)OCOC(=O)[C@@H]1N2C(=O)[C@@H](NC(=O)[C@H](N)c3ccccc3)[C@H]2SC1(C)C | 35 | 12.6 µM (active) | 20 µM (active) | inactive | 20 µM (active) |  |  |  |
| Fc1ccc(C(c2ccc(F)cc2)N2CCNCC2)cc1 | 28.7 | 10 µM (active) | 10 µM (active) | inactive | 10 µM (active) |  |  |  |
| CN(C)CCN1C(=O)c2ccccc2N(C)c2ccccc21 | -25.3 | 39.8 µM (active) |  | inactive | 39.8 µM (active) |  | inactive |  |
| Clc1ccc(C(Cn2ccnc2)OCc2ccsc2Cl)c(Cl)c1 (stereo not given) | 49.7 | 10 µM (active) | 8.91 µM (active) | inactive | 8.91 µM (active) |  |  |  |
| C#C[C@]1(O)CC[C@H]2[C@@H]3CCc4cc(O)ccc4[C@H]3CC[C@@]21C | -19.9 | 11.2 µM (active) | 11.2 µM (active) | inactive | 11.2 µM (active) |  |  |  |
